Hits are enriched below; roughly 14% of the tested compounds scored in any of these assays.
MARV entry inh: Marburg virus entry inhibition. Marburg virus pseudotyped entry inhibition, cell reporter. Potency, µM (highest dose often 37.8 µM), inactives show at the top dose activity change, negative = inhibition, usual class: inhibitors. 1.8% of 300,000 active; calls by dose curve; tested in HEK293 cells; also: potency is read from the fitted curve at half-maximal effect
Lassa entry inh: Lassa virus entry inhibition; Lassa virus pseudotype entry inhibition, cell reporter; Potency, µM (top dose mostly 37.9 µM), for inactives: at the top dose activity change, negative = inhibition, actives largely listed as inhibitors; 1.2% of 300,000 active; AID 540256; calls by dose curve; tested in HEK293 cells; also: potency is read from the fitted curve at half-maximal effect; nearly all actives have a fitted effect of over 50% in size
Pf growth 48h: P. falciparum growth inhibition at 48 hours (one generation); P. falciparum luciferase growth in erythrocytes, 48 h; AID 504832; 5.9% of 310,000 active; Potency, µM (doses to about 28.7 µM), inactives show top-dose activity change, negative = inhibition, most hits filed as inhibitors; also: potency is read from the fitted curve at half-maximal effect
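Cell-based growth assay: transgenic P. falciparum expressing firefly luciferase, cultured in red cells within RPMI 1640 containing 0.5% w/v Albumax, 24 mM bicarbonate and gentamycin. A drop in luciferase activity indicates inhibition.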
Pf growth 96h: P. falciparum growth inhibition at 96 hour, primary screen for plastid delayed-death inhibitors | P. falciparum luciferase reporter growth, 96 h | Potency, µM (series often up to 28.7 µM), for the others: top-dose activity change, negative = inhibition, usual class: inhibitors | 6.9% of 320,000 active; also: potency is read from the fitted curve at half-maximal effect
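Two parasite generations (96 h, 37 C, 5% CO2) of compound exposure in infected erythrocytes (0.05% parasitemia, 2% hematocrit). Luciferase-reporter P. falciparum; decreased luminescence indicates inhibited growth, aimed at apicoplast-acting delayed death.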
HCV inh: inhibitors of hepatitis C virus infection; Potency, µM (doses to about 41.8 µM), for the others: at the top dose activity change, negative = inhibition, actives largely listed as inhibitors; Huh7.5.1 HCVcc-Cre infection, luciferase reporter, 44 h; 3.4% of 340,000 active; AID 651820; also: potency is read from the fitted curve at half-maximal effect
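Luciferase read-out (15 sec integration) after a 15 min room-temperature substrate step quantifies HCVcc-Cre infection. Cells, 1,000 per well, had compound added 4 h post-plating, then virus at ~0.5 moi, and were cultured 44 h.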
HCMV inh: human cytomegalovirus inhibition. HFF cells, HCMV-luciferase reporter, 72 h; active compounds read low. activity change, negative = inhibition, % at 57.5 µM. 4.5% of 410,000 active; in the data active = activity change below about -60%; inconclusive = no clear call, values can overlap the other calls; inactive = above about -39%
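After 16 h attachment at 37C, HFF cells received test compound and HCMV-luciferase (1 PFU/cell); reporter luminescence read 72 h later, data normalized against buffer-only and known inhibitor Salinomycin.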
* = called active by the depositor; ? = inconclusive; / = no result shown; [ ] = another dose, or the depositor's remark. Unless noted, calls follow the shape of the dose curve; as a rule, active = well fitted inhibition curve with a large enough effect; inconclusive = small, poorly fitted or top-dose-only effect, or another doubt; inactive = no such curve, though single readings can be large or run the other way. % is scaled to controls: 0 for no effect and ±100 for the full control effect.

SMILES	MARV entry inh	Lassa entry inh	Pf growth 48h	Pf growth 96h	HCV inh	HCMV inh
Cc1cc2c(cc1S(=O)(=O)CCC(=O)NCCc1ccccc1)OCC(=O)N2	/	0%[46.1 µM]	-11%	8.3µM*	-2%	35
O=C(NCCN1C(=O)C2C3C=CC(C3)C2C1=O)Nc1ccccc1O (stereo not drawn)	/	/	/	9.3µM*	12%	53
O=C(CN1C(=O)NC2(CCc3ccccc32)C1=O)c1c[nH]c2ccccc12 (stereo not drawn)	17%[46.1 µM]	12%	8.3µM*	?	10%	3
O=C(Nc1ccc(Cl)cc1C(=O)NCC1CCCO1)c1ccc(Cl)cc1Cl (stereo not drawn)	9%	?	8.3µM*	-13%	?	-20
CCCCn1c(SCC(N)=O)nc2ccc(N3CCOCC3)cc2c1=O	5%	-5%	-11%	1%	-9%	?
CCN(CC)CCN(C(=O)c1c(F)cccc1F)c1nc2cc(C)cc(C)c2s1	/	/	?	?	10µM*	-22
Cc1ccccc1CN(c1ccc(C(=O)NCCC2=CCCCC2)cc1)S(C)(=O)=O	?	16µM*	?	?	0%	-3
CCOC(=O)c1c(NC(=O)CN2C(=O)NC(C)(c3ccc(Cl)cc3)C2=O)sc(C(=O)NC)c1C (stereo not drawn)	?	?	8.3µM*	4.7µM*	14µM*	1
COc1ccc(S(=O)(=O)N2CCN(Cc3ccccc3)CC2)c(C)c1	/	/	-10%	?	-10%	-21
N#C/C(=C/c1ccc(Sc2nc3ccccc3[nH]2)o1)c1cccc(F)c1	-20%	1%	/	-12%	?	-103*
CCCCN(C(C)=O)c1c(CC)nc2ccc(C(=O)NCCc3ccccn3)cn12	/	/	/	/	/	5
COC(=O)c1sccc1NC(=O)c1ccccc1[N+](=O)[O-]	?	3%	1%	1.9µM*	-18%	-23
COc1ccc(OC)c(NC(=O)CSC2=C(C#N)C(c3ccco3)C3=C(CCCC3=O)N2)c1 (stereo not drawn)	-3%	-6%	9.3µM*	-4%	?	-40
O=C(NCCCCNCCCNC(=O)c1ccccc1)c1ccccc1	/	/	/	/	5%	0
COCCNC(=O)C1(C)CCCN(Cc2ccc(-c3ccccc3)o2)C1 (stereo not drawn)	/	/	/	/	/	-21
CC(C)Oc1ccc(C(=O)Nc2nonc2-c2ccc(OC(C)C)cc2)cc1	3%[46.1 µM]	?	/	/	/	62
CCOC(=O)N1CCN(C(=O)CN(Cc2ccccc2)S(C)(=O)=O)CC1	0%	6%	-6%	244%	12%	53
COC(=O)C1=NNC(C(=O)c2ccco2)C1c1ccc(OC)cc1 (stereo not drawn)	/	/	-13%	-21%	4%	-64*
Cc1cccc(NC(=O)c2cc([N+](=O)[O-])ccc2NC2CCCCC2)c1	9%	-16%	8.3µM*	?	0%	75
Cc1ccc(C(C[N+](=O)[O-])Sc2ccc(N)cc2)cc1 (stereo not drawn)	3%[46.1 µM]	-1%	?	12µM*	?	-100*
Fc1cccc(CN2CCN(Cc3nc(CCc4ccccc4)no3)CC2)c1	/	/	35%	10µM*	5%	0
O=C(NCCCNC(=O)c1cnccn1)c1cccc(Cl)c1	18%[46.1 µM]	-1%[46.1 µM]	-14%	12%	6%	-14
CCOc1ccc(/C=N/NC(=O)c2ccccc2C)cc1CN1CC2CC(C1)c1cccc(=O)n1C2 (stereo not drawn)	7%	/	3.7µM*	?	?	9
Cc1c(C)c2c(c(C)c1O)CCC(C)(COc1ccc(CC3SC(=O)NC3=O)cc1)O2 (stereo not drawn)	/	/	?	6µM*	/	/
COc1cc2c(cc1OC)CN(C(=O)/C=C/c1ccc(F)cc1)CC2	2%[46.1 µM]	?	?	?	-22%	-30
SMILES	MARV entry inh	Lassa entry inh	Pf growth 48h	Pf growth 96h	HCV inh	HCMV inh
CN(C)/C=N/c1c(C#N)cnn1-c1ncnc2sc(-c3ccccc3)cc12	?	11µM*	?	10µM*	?	-23
CN(C(=O)CSc1nnc(Nc2ccccc2)s1)c1c(N)n(Cc2ccccc2)c(=O)[nH]c1=O	-8%	-17%	-20%	/	-4%	3
Cc1ccc(N/N=C/c2ccc3c(c2)OCCO3)cc1Cl	?	-4%	?	-20%	-5%	-29
CCOC(=O)c1cnc2c(c(C)nn2CC)c1NCCN1CCOCC1	3%[46.1 µM]	-1%[46.1 µM]	-25%	12µM*	?	-3
COc1cc(Cl)c(C)cc1NC(=O)COc1ccc(C)nc1[N+](=O)[O-]	21%	?	36%	-4%	-26%	-30
CCOC(=O)c1sc(NC(=O)CN2CCCC2)c(C(=O)OCC)c1C	25%	0%	8%	134%	-1%	-15
Cc1ccc(Cl)cc1N1CCN(C(=O)c2noc(C)c2[N+](=O)[O-])CC1	/	/	?	?	10µM*	-105*
CC(=O)c1c(C)[nH]c(C(=O)NNC(=O)c2ccc(Br)cc2)c1C	/	/	/	/	?	-16
Cc1nn(-c2ccccc2)c(C)c1/C=N/NC(=O)CSc1nnc(SCc2ccccc2Cl)s1	?	2.1µM*	30%	?	?	-18
CCOc1cc(C2CC(=O)Nc3cc4c(cc32)OCCO4)ccc1O (stereo not drawn)	?	-28%[46.1 µM]	/	/	/	94
C#Cc1ccc(CN2CCC(Oc3cc(C(=O)NC4CC4)ccc3OC)CC2)cc1	/	/	13µM*	-1%	-9%	-23
CCOC(=O)/C(C#N)=C/c1ccc(-c2ccccc2)o1	/	4%[46.1 µM]	/	/	/	31
COc1ccc(/C=C/C(=O)Nc2cc(C)nn2-c2nc3ccccc3n2Cc2cccc([N+](=O)[O-])c2)cc1	?	-1%	?	9.3µM*	?	23
Cc1ccc(S(=O)(=O)Cn2nnnc2C(C(C)C)N2CCSCC2)cc1 (stereo not drawn)	-28%	-21%	-10%	?	-1%	4
CCN(C1CCCCC1)S(=O)(=O)CCNC(=O)c1ccc(OC)cc1	/	/	/	/	/	-17
Cc1cc([N+](=O)[O-])ccc1N	?	18%	61%	45%	1%	-32

High-throughput results deposited in PubChem by National Center for Advancing Translational Sciences (NCATS).
